The results in this text go back to PubChem BioAssay.

Structures are written as SMILES. Activity calls are given as the source filed them. Unless noted, how the calls were made is not given here.

In assay [1] the test system is Wnt5a (protein binding on small-molecule microarray). The experiment in a line: small molecules binding Wnt5a protein – biophysical, small-molecule microarray, 635/667 nm fluorescence, primary screen (AID 1142).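 Further: fluorescence read at 667 nm with signal to noise per printed feature.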 Particulars: 635 nm fluorescence, higher = more signal.
Assay [2] can be described thus: ATP-based viability of Huh7 replicon cells – cell-based, CellTiter-Glo luminescence, basal, 48 h, cytotoxicity control for HCV replication inhibitor project, primary screen (AID 1143).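 Further: Huh7 hepatoma cells carrying a hepatitis C replication reporter with no stimulus; test concentration not given here.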 Particulars: higher = more signal, called active from +8 up or from −8 down.
Assay [3] is described as follows: Pseudomonas biofilm growth suppression – PAO1 strain, BacTiter-Glo luminescence, LB-PBS, primary screen (AID 1144). The following applies: P. aeruginosa PAO1 biofilm, 12 h, higher = more signal.
Assay [4] in a line: basal CRE-LacZ reporter activity in PC12 – cell-based, unstimulated, primary screen (AID 1145). The following applies: no forskolin, luminescence, 4.5 h, higher = more signal, called active from +8 up or from −8 down.
Assay [5] can be described thus: forskolin-driven CRE-LacZ activity in PC12 – cell-based, CRE-LacZ reporter, forskolin-stimulated, primary screen (AID 1146).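 Further: PC12 cells with 6xCRE LacZ reporter stimulated by forskolin 10 µM; beta-galactosidase reporter signal reflecting CREB driven transcription.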 The following applies: luminescence, 4.5 h, higher = more signal, called active from +8 up or from −8 down.
Assay [6] addresses Streptavidin (Streptomyces avidinii) (UniProt P22629). As to the kind of experiment: compounds binding control protein streptavidin – biophysical, small-molecule microarray, 635/667 nm fluorescence, artefact control for SMM compound annotation, primary screen (AID 1147).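 Further: signal reflects streptavidin binding to arrayed compounds as a control protein.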 The following applies: higher = more signal.
Assay [7] in a line: probe aInhba binding on compound microarray – biochemical, small-molecule microarray, 635/667 nm fluorescence, primary screen (AID 1148).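 Further: score merges 667nm spot fluorescence with signal-to-noise for antibody binding to printed compounds.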 Particulars: higher = more signal.
Assay [8] has as its target Torsin-1A (Homo sapiens) (UniProt O14656). As to the kind of experiment: TOR1A wild-type binding on microarray – cell lysate, small-molecule microarray, lysate, 635/667 nm, primary screen (AID 1149). The following applies: COS7 hTOR1A-WT lysate, 635 nm fluorescence, higher = more signal.
Assay [9] shares this target. The experiment in a line: torsin A mutant lysate binding on microarrays – cell lysate, small-molecule microarray, COS7 lysate, 635/667 nm fluorescence, primary screen (AID 1150).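 Further: score pools 667 nm emission and signal to noise measuring lysate protein binding.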 The following applies: COS7 hTOR1A mutant lysate, 635 nm fluorescence, higher = more signal.
Assay [10] relates to Sonic hedgehog protein (Shh). The experiment in a line: Sonic hedgehog microarray binding compounds – biochemical, small-molecule microarray, 635/667 nm fluorescence, primary screen (AID 1151).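 Further: Shh protein binding to compounds spotted on small-molecule microarray slides; score combines spot fluorescence intensity with signal-to-noise across triplicate slides.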 Particulars: 635 nm fluorescence, higher = more signal.
Assay [11] is described as follows: optical density shifts of acrAB sulA E. coli – strain DRC41, OD650, 48 h, E. coli filamentation inducer project, primary screen (AID 1152).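 Further: E. coli MC1000 strain DRC41 lacking acrAB efflux pump and sulA.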 Particulars: higher = more signal, called active from +8 up or from −8 down.
Assay [12] is described as follows: probe aLefty1 binding on compound microarray – biochemical, small-molecule microarray, 635/667 nm fluorescence, primary screen (AID 1153).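 Further: score merges spot fluorescence with signal-to-noise ratio from the scanned slide images.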 The following applies: higher = more signal.
Assay [13] is described as follows: plasmodial surface anion channel blockers, osmotic lysis – cell-based, P. falciparum Indochina, OD700, 1 h, primary screen (AID 1154). Particulars: P. falciparum Indochina infected RBC osmotic lysis, higher = more signal, called active from +8 up or from −8 down.
The nature of assay [14]: plasmodial surface anion channel blockers, osmotic lysis – cell-based, P. falciparum Indochina, OD700, 2 h, primary screen (AID 1155).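 Further: lysis reports solute entry through the parasite surface anion channel PSAC.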 Particulars: P. falciparum Indochina infected erythrocytes, higher = more signal, called active from +8 up or from −8 down.
A short description of assay [15]: changes in parasitized red cell lysis, either direction – P. falciparum Indochina, OD700, 3 h, PSAC antagonist project, primary screen (AID 1156). Particulars: P. falciparum-infected erythrocytes, osmotic lysis, higher = more signal, called active from +8 up or from −8 down.
Assay [16] is described as follows: plasmodial surface anion channel blockers, osmotic lysis – cell-based, P. falciparum Indochina, OD700, 18 h, primary screen (AID 1157). Particulars: P. falciparum Indochina infected erythrocytes, osmotic lysis OD700, 18 h; higher = more signal, called active from +8 up or from −8 down.
The nature of assay [17]: S6 kinase pathway phospho-S6 level changes – cell-based, A549, cytoblot, luminescence, serum-stimulated, primary screen (AID 1158).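 Further: serum-stimulated A549 lung adenocarcinoma cells; signal is phosphorylated S6 detected by cytoblot immunostaining with HRP secondary.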 The following applies: 5 h, higher = more signal.
Assay [18] has as its target NADPH oxidase 2 (Homo sapiens) (UniProt P04839). As to the kind of experiment: compounds shifting NOX2 Amplex Red fluorescence – cell-based, HEK293-NOX2, PMA-stimulated, NOX inhibitor project, primary screen (AID 1159). Further: test concentration not given here. The following applies: 45 min, higher = more signal, called active from +8 up or from −8 down.
Assay [19] addresses NADPH oxidase 4 (Homo sapiens) (UniProt Q9NPH5). The experiment in a line: compounds shifting NOX4 Amplex Red fluorescence – cell-based, HEK293-NOX4, tetracycline-induced, NOX inhibitor project, primary screen (AID 1160). The following applies: HEK293-NOX4, Amplex Red H2O2 fluorescence, 45 min; higher = more signal, called active from +8 up or from −8 down.
The target in assay [20] is NADPH oxidase 5 (Homo sapiens) (UniProt Q96PH1). As to the kind of experiment: compounds shifting NOX5 Amplex Red fluorescence – cell-based, HEK293-NOX5, NOX inhibitor project, primary screen (AID 1161). Particulars: HEK293-NOX5, ionomycin, 45 min, higher = more signal.
Chain of NADPH oxidase 5 (Homo sapiens) (Q96PH1 whole entry, looked up): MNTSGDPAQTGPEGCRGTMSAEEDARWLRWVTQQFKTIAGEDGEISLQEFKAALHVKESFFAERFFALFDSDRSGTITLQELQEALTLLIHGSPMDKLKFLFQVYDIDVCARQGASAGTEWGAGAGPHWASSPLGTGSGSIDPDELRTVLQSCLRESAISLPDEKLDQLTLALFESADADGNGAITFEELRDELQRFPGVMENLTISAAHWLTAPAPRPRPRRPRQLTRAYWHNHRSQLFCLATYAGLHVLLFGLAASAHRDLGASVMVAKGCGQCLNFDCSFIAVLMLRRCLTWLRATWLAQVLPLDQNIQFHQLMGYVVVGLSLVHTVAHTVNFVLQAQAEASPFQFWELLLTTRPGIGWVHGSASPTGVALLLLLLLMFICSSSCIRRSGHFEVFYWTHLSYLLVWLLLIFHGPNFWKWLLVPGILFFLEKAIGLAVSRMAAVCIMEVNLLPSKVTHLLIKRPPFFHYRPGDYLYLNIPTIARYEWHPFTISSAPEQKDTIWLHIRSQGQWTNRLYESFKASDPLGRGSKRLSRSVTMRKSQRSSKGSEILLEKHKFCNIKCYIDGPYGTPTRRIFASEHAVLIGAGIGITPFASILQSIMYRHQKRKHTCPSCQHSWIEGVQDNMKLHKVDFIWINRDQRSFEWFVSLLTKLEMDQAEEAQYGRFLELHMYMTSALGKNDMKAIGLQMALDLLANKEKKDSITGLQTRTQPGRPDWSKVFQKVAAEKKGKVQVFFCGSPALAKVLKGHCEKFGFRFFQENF

Chain of NADPH oxidase 2 (Homo sapiens) (P04839 whole entry, looked up): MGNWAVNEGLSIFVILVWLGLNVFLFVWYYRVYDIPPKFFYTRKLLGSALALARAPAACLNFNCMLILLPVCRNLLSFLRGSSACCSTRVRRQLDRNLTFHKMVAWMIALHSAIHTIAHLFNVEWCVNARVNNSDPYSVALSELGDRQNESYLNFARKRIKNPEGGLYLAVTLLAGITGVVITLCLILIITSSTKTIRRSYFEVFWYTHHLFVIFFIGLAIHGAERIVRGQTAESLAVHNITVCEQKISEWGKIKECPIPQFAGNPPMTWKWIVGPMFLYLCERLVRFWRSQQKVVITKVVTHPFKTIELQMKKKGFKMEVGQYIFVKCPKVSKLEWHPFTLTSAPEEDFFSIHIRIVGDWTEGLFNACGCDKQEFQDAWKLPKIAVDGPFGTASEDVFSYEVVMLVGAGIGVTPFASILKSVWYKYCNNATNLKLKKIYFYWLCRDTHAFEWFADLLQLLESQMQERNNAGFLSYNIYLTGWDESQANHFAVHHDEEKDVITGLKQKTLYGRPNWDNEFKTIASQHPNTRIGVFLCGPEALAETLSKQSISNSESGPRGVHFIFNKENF
Chain of NADPH oxidase 4 (Homo sapiens) (Q9NPH5 whole entry, looked up): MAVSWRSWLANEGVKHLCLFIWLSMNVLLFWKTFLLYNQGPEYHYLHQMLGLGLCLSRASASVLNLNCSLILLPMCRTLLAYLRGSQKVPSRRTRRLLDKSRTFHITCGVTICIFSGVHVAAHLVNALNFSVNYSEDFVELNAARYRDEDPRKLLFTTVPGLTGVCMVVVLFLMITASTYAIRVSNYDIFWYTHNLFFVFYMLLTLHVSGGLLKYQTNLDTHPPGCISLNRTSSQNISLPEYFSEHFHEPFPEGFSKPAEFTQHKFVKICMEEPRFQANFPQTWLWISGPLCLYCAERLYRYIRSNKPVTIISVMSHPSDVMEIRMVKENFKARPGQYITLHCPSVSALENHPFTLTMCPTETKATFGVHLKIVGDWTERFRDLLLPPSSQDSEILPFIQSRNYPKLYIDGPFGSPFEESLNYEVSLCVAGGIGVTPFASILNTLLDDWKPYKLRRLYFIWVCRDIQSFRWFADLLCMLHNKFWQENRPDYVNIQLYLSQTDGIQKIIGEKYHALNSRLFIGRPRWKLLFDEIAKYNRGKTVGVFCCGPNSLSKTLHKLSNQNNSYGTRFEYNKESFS
Chain of Streptavidin (Streptomyces avidinii) (P22629 whole entry, looked up): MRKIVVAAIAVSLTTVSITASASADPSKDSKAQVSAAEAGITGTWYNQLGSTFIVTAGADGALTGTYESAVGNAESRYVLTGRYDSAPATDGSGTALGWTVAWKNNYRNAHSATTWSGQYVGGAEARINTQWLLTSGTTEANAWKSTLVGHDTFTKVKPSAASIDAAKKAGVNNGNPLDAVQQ
Chain of Torsin-1A (Homo sapiens) (O14656 whole entry, looked up): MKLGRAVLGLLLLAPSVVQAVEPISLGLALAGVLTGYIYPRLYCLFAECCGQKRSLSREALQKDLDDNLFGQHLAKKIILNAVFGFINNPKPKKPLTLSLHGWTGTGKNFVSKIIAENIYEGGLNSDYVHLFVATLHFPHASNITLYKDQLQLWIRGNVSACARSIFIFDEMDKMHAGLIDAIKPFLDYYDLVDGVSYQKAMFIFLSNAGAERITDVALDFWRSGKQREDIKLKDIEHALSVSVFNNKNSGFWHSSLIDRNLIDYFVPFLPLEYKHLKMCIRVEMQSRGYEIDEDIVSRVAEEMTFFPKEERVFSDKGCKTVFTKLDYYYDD

Take `CCCCCCc1nc(-c2cc(C)c(OC)c(C)c2)cc2c1[Si](C(C)C)(C(C)C)O[C@H]2c1ccccc1`: the composite z-score was -0.452 in assay [1]; 0.0741 in [6]; -0.121 in assay [7]; -1.48 with Torsin-1A (Homo sapiens) [8]; -1.07 with Torsin-1A (Homo sapiens) [9]; -0.162 in assay [10]. The composite z-score in [12] is -0.0989. Further, the z-score in [2] is -0.59 (inactive); in assay [3] it was 0.368 (inactive); in assay [4], -0.244 (inactive); in assay [5] it was -0.272 (inactive); in [11], -0.548 (inactive); in assay [13] it was 1.31 (inactive). In addition, the z-score was -0.0446 (inactive) in [14]; 1.06 (inactive) in [15]; 0.0157 (inactive) in assay [16]; 0.561 in [17]; -0.313 (inactive) in [18]; -1.16 (inactive) in [19]. Besides, the z-score in assay [20] was -2.07.
As to `C=C(C(=O)CC[C@H](OC(=O)c1ccccc1-c1ccccc1C(=O)O)c1ccc(CO)o1)C(C)C`, the composite z-score in assay [1] is 0.416; in assay [6], 0.194; in [7], -0.0933; in the assay with Torsin-1A (Homo sapiens) [8], 0.427; with Torsin-1A (Homo sapiens) [9], 0.669; in assay [10] it was 1.71. The composite z-score in assay [12] was 0.0026. Moreover, the z-score in assay [2] was 0.559 (inactive); in [3], -1.11 (inactive); in assay [4] it was 0.406 (inactive); in [5], 2.42 (inactive); in [11], -0.748 (inactive); in assay [13] it was 2.22 (inactive). Moreover, the z-score in [14] is 0.36 (inactive); in assay [15] it was 1.19 (inactive); in assay [16], 0.233 (inactive); in assay [17], 0.124; in assay [18], -0.162 (inactive); in assay [19], -0.621 (inactive). Further, in [20], the z-score is -0.867.
Take `C=CCC(OC(C)=O)[C@@H]1[C@@H](N(Cc2cccc3ccccc23)C(=O)c2ccc(C)cc2)c2cc(OCCCO)ccc2N1C(=O)c1ccc(-c2ccccc2)cc1` (stereo not given in full): the composite z-score was -0.0459 in [1]; 0.425 in assay [6]; -0.0719 in assay [7]; 0.0621 with Torsin-1A (Homo sapiens) [8]; -0.213 in the assay with Torsin-1A (Homo sapiens) [9]; 0.0891 in assay [10]. The compound further came in with a composite z-score in [12] of 0.0384. The z-score in assay [2] was -0.552 (inactive); in assay [3], 0.528 (inactive); in assay [4], 0.455 (inactive); in [5], 0.289 (inactive); in assay [11] it was 2.5 (inactive); in assay [13], 0.441 (inactive). Moreover, the z-score is -1.33 (inactive) in assay [14]; -1.24 (inactive) in assay [15]; -1.5 (inactive) in assay [16]; 2.07 in assay [17]; -0.0559 (inactive) in [18]; 1.01 (inactive) in [19]. Besides, in assay [20], the z-score was determined as 2.96.
`O=C1C2C=CC(C(O)C(c3ccccc3)c3ccccc3)N(Nc3ccc([N+](=O)[O-])cc3)C2C(=O)N1c1ccccc1` (stereo not given): the composite z-score in [1] was 0.528; in assay [6], 1.13; in [7], 0.0183; in the assay with Torsin-1A (Homo sapiens) [8] it was 0.738; with Torsin-1A (Homo sapiens) [9], 0.871; in [10], 0.762. The composite z-score in [12] is 0.442. Further, the z-score in assay [2] is -0.664 (inactive); in [3], -1.81 (inactive); in assay [4] it was -0.433 (inactive); in assay [5], 0.384 (inactive); in assay [11], -0.344 (inactive); in [13], 5.98 (inactive). Moreover, the z-score is 1.73 (inactive) in assay [14]; -0.186 (inactive) in assay [15]; 1.29 (inactive) in [16]; -0.606 in assay [17]; 0.128 (inactive) in assay [18]; -1.06 (inactive) in [19]. Also, the z-score in assay [20] is -0.097.
Turning to `CCCC=C(CCC)[C@@H](NS(=O)(=O)c1ccc(C(F)(F)F)cc1)c1ccc(-c2ccccc2)cc1`, the composite z-score amounted to 0.281 in [1]; 0.991 in [6]; 0.0445 in assay [7]; 0.059 in the assay with Torsin-1A (Homo sapiens) [8]; 0.664 with Torsin-1A (Homo sapiens) [9]; 0.618 in [10]. The same compound showed a composite z-score in [12] of 0.448. Also, the z-score in [2] was -2.08 (inactive); in [3], 0.524 (inactive); in [4] it was -0.372 (inactive); in [5], 0.486 (inactive); in assay [11], -1.78 (inactive); in assay [13] it was 2.51 (inactive). Also, the z-score in assay [14] is 0.329 (inactive); in assay [15] it was -0.516 (inactive); in assay [16], 0.543 (inactive); in assay [17], 1.47; in [18] it was -1.57 (inactive); in assay [19], -0.618 (inactive). The z-score in assay [20] was determined as 2.7.
